Calls of active or inactive are those of the source. Rule for the calls: active = hit-call score of the fitted dose curve at least 0.9, where 1 is the maximum; inactive = score below 0.9.
What follows are compounds tested on Matrix Metallopeptidase 1 (MMP1), MMP1 (gene 4312) (assay: BSK_BE3C_MMP1: BioMAP Diversity Plus: BE3C Assay for Matrix Metallopeptidase 1 (MMP1) Biomarker Activity (AID 2283024)). Conditions: primary human bronchial epithelial cells; actives raise or lower the signal.
Experimental: BSK_BE3C is a cell-based, multiplexed-readout assay that uses bronchial epithelial cell, a human lung primary cell, with measurements taken at 24 hours after chemical dosing in a 96-well plate.BSK_BE3C_MMP1 is an assay component measured in the BSK_BE3C assay. It measures MMP-1 antibody related to regulation of gene expression using ELISA technology.Data from the assay component BSK_BE3C_MMP1 was analyzed into 1 assay endpoint. This assay endpoint, BSK_BE3C_MMP1, was analyzed with bidirectional fitting relative to DMSO as the negative control and baseline of activity. Using a type of binding reporter, gain or loss-of-signal activity can be used to understand changes in the signaling as they relate to the gene MMP1. Furthermore, this assay endpoint can be referred to as a primary readout, because this assay has produced multiple assay endpoints where this one serves a signaling function. To generalize the intended target to other relatable targets, this assay endpoint is annotated to the protease intended target family, where the subfamily is matrix metalloproteinase.
The levels of cell surface (or secreted, indicated by the prefix "s") biomarker endpoints were measured by ELISA. Overt cytotoxicity to cells in confluent adherent cultures (all systems other than the BT system) was assessed by measuring total protein levels using sulforhodamine B (SRB) staining in parallel cultures at the time of biomarker measurements, indicated as SRB endpoints. For proliferation assays for adherent cell types, individual cell types are cultured at sub-confluence and relative cell numbers quantified by SRB staining at time points optimized for each system (48 h: 3C and CASM3C systems; 72 h: BT and HDF3CGF systems; 96 h: SAg system). SRB was performed by staining cells with 0.1% SRB after fixation with 10% TCA and reading wells at 560 nm.Viability and proliferation of PBMC (T cells) was quantified by Alamar Blue reduction for the SAg and BT systems. For PBMC viability (referred to as PBMC Cytotoxicity within the assay endpoint names), cells were plated (75,000/well in a 96-well plate) and then chemical samples added for 1 h before addition of activators, SEB and TSST-1 (20 ng/mL final concentration each). Cells were incubated for 90 h. Then, Alamar Blue (20 uL/well) (Invitrogen, Cat DAL1100) was added for 6 h, and the plates were read with a fluorescence microplate reader at 546/580 nm (excitation/emission). For PBMC proliferation, cells were plated and activated as above but incubated for only 16 h prior to addition of Alamar Blue. Plates were read after 6 h.

SMILES | outcome | AC50
NC(=Nc1ccccc1)Nc1ccccc1 | inactive | 
CCc1nc(N)nc(N)c1-c1ccc(Cl)cc1 | inactive | 
Cc1cn([C@H]2C=C[C@@H](CO)O2)c(=O)[nH]c1=O | inactive | 
CC(C)c1cccc(C(C)C)c1NC(=O)NS(=O)(=O)c1cc(C(C)(C)O)co1 | inactive | 
Cc1ccc(-c2cc(C(F)(F)F)nn2-c2ccc(S(N)(=O)=O)cc2)cc1 |  | 31.7 µM (active)
CC(=O)OCC(COC(C)=O)OC(C)=O | inactive | 
CC(C)COC(=O)CCCCC(=O)OCC(C)C | inactive | 
S=c1[nH]c2ccccc2s1 | inactive | 
CN(C)C(=O)NC1(c2ccccc2)CCN(CC[C@@]2(c3ccc(F)c(F)c3)CN(C(=O)c3ccccc3)CCO2)CC1 | inactive | 
Nc1nc(=S)c2[nH]cnc2[nH]1 | inactive | 
CC(C)NCC(O)c1ccc(O)c(O)c1 (stereo not given) | inactive | 
CS(=O)(=O)c1ccc([C@@H](C[C@H]2CCC(=O)C2)C(=O)Nc2cnccn2)cc1Cl | inactive | 
COC(=O)[C@H]1[C@H]2C[C@@H]3c4[nH]c5cc(OC)ccc5c4CCN3C[C@H]2C[C@@H](OC(=O)c2cc(OC)c(OC)c(OC)c2)[C@@H]1OC | inactive | 
Nc1nc(Cl)nc2c1ncn2[C@H]1C[C@H](O)[C@@H](CO)O1 | inactive | 
c1ccc2occc2c1 | inactive | 
CC(=O)OC1CC(C)OC(C)O1 (stereo not given) | inactive | 
COC(=O)CCC(=O)OC | inactive | 
CCCCCCCCCC[N+](C)(C)[O-] | inactive | 
COC(=O)CCCC(=O)OC | inactive | 
O=C(N[C@@H](c1ccccc1)[C@@H]1CCCCN1)c1cccc(C(F)(F)F)c1Cl |  | 31.8 µM (active)

SMILES | outcome | AC50
CCC(C)N(C)C(=O)c1cc2ccccc2c(-c2ccccc2Cl)n1 (stereo not given) | inactive | 
CC(=O)O[C@]1(C(C)=O)CC[C@H]2[C@@H]3C=C(Cl)C4=CC(=O)[C@@H]5C[C@@H]5[C@]4(C)[C@H]3CC[C@@]21C |  | 4.91 µM (active)
Cc1ccc(C(C)(C)C)c(O)c1 | inactive | 
C=CCCCCCCCCCCCC | inactive | 
CC(C)(O)c1ccc(CNC(=O)c2cccnc2Oc2ccc(F)cc2)cc1 | inactive | 
CCCC(=O)O | inactive | 
CCCCc1nc2cccnc2n1Cc1ccc(-c2ccccc2-c2nnn[nH]2)cc1 |  | 6.21 µM (active)
COc1ccc(C(=O)Nc2nc3ccccc3c(NCc3ccccc3)c2C#N)cc1 |  | 7.48 µM (active)
CC(=O)CC(c1ccccc1)c1c(O)c2ccccc2oc1=O (stereo not given) | inactive | 
CSc1ccc(Oc2ccc(S(N)(=O)=O)cc2CN(C)C)cc1C | inactive | 
O=C(O)c1cccnc1 | inactive | 
NCCOCCOCCN | inactive | 
CC(=O)S[C@H](C(=O)N[C@H]1Cc2ccccc2[C@H]2CCC[C@@H](C(=O)O)N2C1=O)C(C)C | inactive | 
CO[C@@H]1COCC[C@@H]1N[C@@H]1CC[C@@](C(=O)N2CCc3ncc(C(F)(F)F)cc3C2)(C(C)C)C1 | inactive | 
O=C1OC(c2ccc(O)cc2)(c2ccc(O)cc2)c2ccccc21 |  | 3.97 µM (active)
O=C1c2c(O)cccc2Cc2cccc(O)c21 |  | 4.63 µM (active)
CC(C)OC(=O)C(C)(C)Oc1ccc(C(=O)c2ccc(Cl)cc2)cc1 |  | 13.3 µM (active)
Cc1occc(=O)c1O | inactive | 
Cc1cc(SC2=C(O)C[C@@](CCc3ccc(N)cc3)(C(C)C)OC2=O)c(C(C)(C)C)cc1CO | inactive | 
CCCCCCC(C=O)=Cc1ccccc1 | inactive | 

Source: PubChem BioAssay (EPA / NIEHS)
